Sampled rows, rich in hits. Any-hit rate of the full collection: about 1.8%.
AI-2 QS mod – Vibrio harveyi AI-2 quorum sensing modulation. Vibrio harveyi JMH597 AI-2 luminescence/OD600 ratio, 9 h; active compounds read low; strain lacks LuxN and CqsS sensors; 0 = neutral-control median. activity change, % at 7.5 µM. AID 2094. 300,000 tested, 0.4% active; in the data active = activity change below about -75%, passing the limit was not always enough;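 note: luminescence divided by OD600 gain over 9 h not by final OD600 alone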
aDG glyco up – alpha-DG glycosylation activation. Pro5-aDG cells, alpha-DG glycosylation AlphaScreen (IIH6); 0% Pro5, 100% B10-LARGE cell signal. activation, % at 10 µM. 360,000 tested, 0.22% active. AID 624168;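 active = activation of at least 8% versus controls, or a plate z-score of at least 8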;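 note: Pro5 are CHO cells carrying HIG-tagged alpha-DG that lacks glycosylation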
Bfl-1 A1 inh – inhibitors of the anti-apoptotic protein A1, read as caspase activation; MEF A1-2A-BIM cells, Caspase-Glo 3/7 luminescence, 3 h; percent of clofoctol response, vehicle zero; caspase activation, % (concentration not given with the values); 330,000 tested, 0.066% active; AID 2462;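 active = over half of replicate activation scores above 10%, or exactly half above 10 with the replicate mean above 10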
ARNT-TACC3 inh – ARNT/TACC3 interaction disruption | Q9Y6A5 | AlphaScreen His-ARNT PAS-B/GST-TACC3 binding, luminescence; TACC3 fragment carries E629A point mutation | inhibition, % at 9.99 µM | 390,000 tested, 0.66% active;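 active = mean inhibition of replicates at least 50% and at least half of replicates each reaching 50%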;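 note: 0% = complete ARNT plus TACC3 wells and 100% = ARNT alone without TACC3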
Mot1-301 SUMO – inhibitors of SUMOylation pathway: yeast Mot1-301 growth rescue | S. cerevisiae Mot1-301 growth rescue, ATP luminescence, 38.5C; percent above DMSO median, 100 means doubled | growth rescue, % at 18.8 µM | AID 2716 | 320,000 tested, 1% active;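 active = every valid replicate shows activation above 250% relative to neutral control wells; inactive = the rest, any valid replicate at or below 250%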;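 note: OY570 slx delta 5 strain wells were the positive control but not used for scaling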
Mot1 SUMO dose – inhibits SUMO pathway, affecting Mot1-301 yeast growth | shares compounds with Mot1-301 SUMO | S. cerevisiae Mot1-301 galactose growth, ATP luminescence, 24 h; -100 = growth of slx-deleted rescue strain | growth activity, percent, % at 42 µM | 2,300 tested, under 10 active | AID 493004;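 active = Signal drops as the depositor expects, and the fitted half-maximal dose is no more than ten times the top valid tested dose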;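 note: more negative values mean stronger growth rescue toward the control strain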
Starred values were filed as active, the others as inactive; x = no result given; + = active, no number; [ ] = dose if it differs, or a comment.

SMILES	AI-2 QS mod	aDG glyco up	Bfl-1 A1 inh	ARNT-TACC3 inh	Mot1-301 SUMO	Mot1 SUMO dose
CCc1ccc(NC(=O)c2cc(-c3ccc4c(c3)OCO4)on2)cc1	9	0	0	x	-5	x
COc1ccc(N2CCN(S(=O)(=O)Cc3ccccc3)CC2)cc1	17	0	-1	-14	5	x
CCOC(=O)c1cnc2c(C)c(Cl)ccc2c1N1CCOCC1	10	0	1	-5	828*	1
CCN1C(=O)N(C)[C@@H](c2ccccc2)C(C(=O)OC)=C1C	14	0	0	-3	948*	1
CCN(CC)S(=O)(=O)c1ccc(S(=O)(=O)N2CCC(C(=O)NC3CCN(Cc4ccccc4)CC3)CC2)cc1	15	0	1	-2	634*	0
O=C(NCc1ccccc1F)c1ccc2c(c1)OCO2	-2	0	1	-25	-3	x
COc1cc(/C=C2\NC(=S)N(C)C2=O)ccc1OCc1cccc(F)c1	27	0	0	1	563*	0
Cc1cc(Nc2nc3c(c(=O)n(C)c(=O)n3C)n2C)n(-c2ccc(Cl)cc2)n1	13	0	-1	3	+	0
Cc1cc2ccccc2n1CCNC(=O)C1CCCC1	-2	0	0	3	-22	x
COc1ccc(Cc2nnc(NCCO)[nH]c2=O)cc1	33	0	1	1	446*	0
CCCNCc1cc(OCC)c(OCC(N)=O)cc1Br	8	0	0	-5	766*	0
CCOC(=O)C1CCCN(C(=O)c2cncc(Br)c2)CC1 (stereo not given)	x	0	x	x	x	x
O=C1NC2(CCCCO2)CO1 (stereo not given)	14	0	0	-9	661*	0
O=C(c1cnn2c(C(F)(F)F)cc(-c3ccco3)nc12)N1CCCc2ccccc21	0	0	0	-7	908*	0
Cc1ccc(C(C(=O)NC2CCCCC2)N(CCC(C)C)C(=O)CNC(=O)c2ccco2)o1 (stereo not given)	3	0	0	x	+	-1
CN1CCCCN2[C@H](CO)[C@H](c3ccc(-c4cccnc4)cc3)[C@@H]2C1	x	x	x	-1	x	x
C[C@@H]1CN([C@@H](C)CO)C(=O)c2c(c3ccccc3n2C)-c2ccccc2CO[C@H]1CN(C)C(=O)[C@@H]1CCCN1C	x	x	x	4	x	x
CC(=O)N(c1ccc2oc(=O)sc2c1)S(=O)(=O)c1ccccc1	8	0	0	9	0	x
COc1cc(C(N)=O)cc(Cl)c1OCc1ccccc1	15	0	-1	-3	12	x
COc1ccc([C@@H]2CC(=O)c3c(O)cc(O)cc3O2)cc1O	x	0	-3	15	0	x
N#Cc1c(NC(=O)c2ccc([N+](=O)[O-])o2)sc2c1CCC2	29	0	-5	x	466*	0
COc1ccc(-c2cc(C#N)nc(N3CCN(c4ccccc4)CC3)n2)cc1	12	0	-1	10	425*	0
CCOC(=O)C1C(c2ccc(C)o2)NC(=O)NC1(O)C(F)(F)F (stereo not given)	13	0	0	3	459*	1
CCOc1cc([N+](=O)[O-])c2nc(N)sc2c1	20	0	-1	-7	-3	x
CC(=O)Nc1ccc(/C(C)=N/NC(=O)c2ccncc2)cc1	20	0	-1	7	+	0
SMILES	AI-2 QS mod	aDG glyco up	Bfl-1 A1 inh	ARNT-TACC3 inh	Mot1-301 SUMO	Mot1 SUMO dose
CCOc1ccc(C2C(C#N)=C(N)SC(N)=C2C#N)cc1OC	20	x	-1	x	-8	x
CCCc1nc(SCC(=O)Nc2cc(C)on2)c2ccccc2n1	12	1	1	-7	-10	x
CCN(CC1COc2ccccc2O1)C(=S)NCCCN(C)C (stereo not given)	5	1	1	-10	+	0
O=S(=O)([N-]c1nc2ccccc2nc1-[n+]1ccccc1)c1ccccc1	1	0	0	0	-4	x
Cc1cccc(C(=O)NC(C(=O)Nc2nc(-c3ccccn3)cs2)C(C)C)c1 (stereo not given)	25	3	-1	45	-9	x
N=c1ncn(CC(O)CO)c2nc(N3CCOCC3)[nH]c12 (stereo not given)	6	0	0	x	457*	0

Assay outcomes (PubChem)
